Data reported in PubChem BioAssay (EPA / NIEHS).
Calls of active or inactive are those of the source. Rule for the calls: active = hit-call score of the fitted dose curve at least 0.9, where 1 is the maximum; inactive = score below 0.9.

assay: CCTE_Shafer_MEA_acute_per_burst_spike_number_mean: CCTE's Neural Acute Assay for Average Number of Spikes Per Burst, Shafer Lab (AID 2284015);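 note: hits are decreases in mean spikes per burst versus baseline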
Procedure: CCTE_Shafer_MEA_acute assay is conducted using Axion Biosystems 48 well microelectrode array (MEA) plates and Maestro recording system. Each well of the MEA plate contains a grid of 16 microelectrodes embedded in the culture surface. Electrically active cells, such as neurons, can be cultured over the electrodes, and electrical activity in these cells can be recorded extracellularly. The spontaneous firing of neurons is captured from each electrode on a microsecond timescale providing both temporally and spatially precise data. […] The CCTE_Shafer_MEA_acute assay uses primary cultures of rat cortical neurons. As these cultures mature over time, neural networks develop functional activity and form cohesive networks in which electrical activity can be highly coordinated. Baseline 40-minute recordings are made on days post-plating 13 or 15, followed by a secondary 40-minute recording after chemical exposure.CCTE_Shafer_MEA_acute_per_burst_spike_number_mean is a component of the CCTE_Shafer_MEA_acute assay. It measures the average number of spikes (action potential firings) in a single-electrode burst (temporally-clustered group of spikes) during a recording in a microelectrode array (MEA) using Axion Biosystems Maestro 768 channel amplifier with the AxIS adaptive spike detector. The recordings before and after chemical treatment are used to calculate a percent change in the mean number of spikes per burst in each well.Data from the assay component CCTE_Shafer_MEA_acute_per_burst_spike_number_mean was analyzed into 1 assay endpoint. This assay endpoint, CCTE_Shafer_MEA_acute_per_burst_spike_number_mean, was analyzed in the negative analysis fitting direction relative to DMSO as the negative control and baseline of activity. Using a type of functional reporter, gain or loss-of-signal activity can be used to understand electrical activity.
Spontaneous activity in the cortical cultures was recorded using an Axion Biosystems Maestro 768 channel amplifier and Axion Integrated Studios (AxIS) v1.8 (or later) software. The amplifier recorded from all channels simultaneously (gain = 1200 x; sampling rate = 12.5 kHz/channel): raw signals were filtered with a Butterworth band-pass filter (300-5000 Hz), which filters out slower local field potentials leaving only fast potentials, i.e., "spikes", arising from extracellular currents associated with action potentials (Pine 2006; Wheeler and Nam 2011). On-line spike detection of filtered signals was conducted with the AxIS adaptive spike detector, using a threshold of 8x the root mean squared (rms) noise on each channel. Any electrodes with rms noise levels greater than 5 uV were grounded (e.g., no data were recorded). Once grounded, an electrode was grounded for the duration of the experiment. All recordings were conducted at 37 C. Wells were deemed usable if on the day of the exposure >/= 10 electrodes were active (defined as >/= 5 spikes/min). On DIV 13 or 15, a minimum of three wells from one cortical culture preparation were treated with each compound (0.03-40 uM). Prior to recording baseline activity, each mwMEA plate was placed in the Maestro at 37 C and allowed to sit for 20 min while firing rates stabilized. Baseline activity (40 min) was recorded before the addition of each compound. An additional 40 min of spontaneous activity was recorded in the presence of each compound. Changes in network parameters relative to baseline were assessed following compound treatment.

Compound | AC50 | outcome
CC1(C)[C@H](C(=O)O[C@H](C#N)c2cccc(Oc3ccccc3)c2)[C@@H]1C=C(Br)Br | 0.387 µM (active) | 
CC1(C)[C@H](C=C(Cl)Cl)[C@@H]1C(=O)O[C@@H](C#N)c1cccc(Oc2ccccc2)c1 | 2.61 µM (active) | 
O=[N+]([O-])O |  | inactive
Cc1ccc(OP(=O)(Oc2ccc(C)cc2)Oc2ccc(C)cc2)cc1 (tested in a mixture with another compound) | 3.99 µM (active) | 
Oc1ccc(C2(c3ccc(O)cc3)c3ccccc3-c3ccccc32)cc1 | 20.5 µM (active) | 
[Cd+2].[Cl-].[Cl-] |  | inactive
CP(=O)(O)CCC(N)C(=O)O (stereo not given) | 50 µM (active) | 
COc1ccc(CO)cc1 | 3.71 µM (active) | 
CP(=O)(O)CC[C@H](N)C(=O)O |  | inactive
O=c1c2ccccc2c(=O)c2c1cc(Cl)c1[nH]c3c([nH]c12)c(Cl)cc1c(=O)c2ccccc2c(=O)c13 |  | inactive
CC1(C)[C@@H](C=C(Cl)Cl)[C@@H]1C(=O)O[C@@H](C#N)c1ccc(F)c(Oc2ccccc2)c1 | 0.842 µM (active) | 
CCCC[N+](CCCC)(CCCC)CCCC | 5.44 µM (active) | 
c1cc[n+]2c(c1)-c1cccc[n+]1CC2 |  | inactive
C#CCN(C)[C@H](C)Cc1ccccc1 |  | inactive
O=C(O)CNCP(=O)(O)O |  | inactive
